An excerpt weighted towards active compounds, which were near 7.1% of everything screened.
Lassa entry: Lassa virus entry inhibition; Lassa virus pseudotyped entry inhibition, cell-based qHTS; Potency, µM (series often up to 49.2 µM), without a hit: at the highest dose activity change, negative = inhibition, most hits filed as inhibitors; 18,000 compounds, 4.1% hits
MARV entry inh: blocks Marburg virus binding or cell entry | Marburg virus pseudotype entry/binding inhibition, cell-based | Potency, µM (top dose mostly 49.2 µM), for the others: top-dose activity change, negative = inhibition, actives largely listed as inhibitors | 18,000 compounds, 6.5% hits | AID 720532
Starred values were filed as active, the others as inactive; u = inconclusive; x = not tested or not shown; ! = a repeat was not active; [ ] = another dose, or the depositor's remark. The call rests on the fitted dose curve; tested in HEK293 cells. On the % scale 0 is the no-effect control and ±100 the full control effect; potency means the concentration at half of the fitted maximal effect.

SMILES	Lassa entry	MARV entry inh
C=CCN1c2ccccc2[C@]23CCC(=O)N(Cc4ccco4)C2=NC(C(=O)OC)=C(C(=O)OC)[C@H]13	-14.3%[8.59 µM]	-1.4%[8.59 µM]
C[C@]12CC[C@@H]3c4ccc(O)cc4C[C@@H](CCCCCCCCCS(=O)CCCC(F)(F)C(F)(F)F)[C@H]3[C@@H]1CC[C@@H]2O (stereo not given in full)	6.31µM*	-14.2%
CCCCCC1=CC2=C(C(=O)OC)C(c3ccccc3)NC(=O)N2CC1 (stereo not given)	-7.3%[8.59 µM]	1.3%[8.59 µM]
N[C@@]1(C(=O)O)CN[C@@H](C(=O)O)C1	-4.5%	28.2µM*
Nc1ccccc1C(=O)C=Cc1ccc2c(c1)OCO2	46.4%[8.59 µM]	97.4%[8.59 µM]
CC(C)[C@@H](OCc1ccccc1)[C@H](C)C=NOC[C@@H](O)[C@H]1O[C@@H]2OC(C)(C)O[C@H]2[C@@H]1O	0.0%[8.59 µM]	-4.6%[8.59 µM]
ClC1=C(Cl)C(Cl)(C2(Cl)C(Cl)=C(Cl)C(Cl)=C2Cl)C(Cl)=C1Cl	u	3.16µM*
CCCCCCCCNCCS(=O)(=O)NCc1ccccc1OC	-7.8%	u
COc1cc2c(cc1OC)[C@H](C)N(CC1C(=O)O[C@@H]3C[C@@]4(C)CCC[C@H](C)[C@@]45OC5[C@H]13)CC2 (stereo not given in full)	-31.6%	12.6µM*
C[C@@]12C(=O)OC(=O)[C@@]1(C)C1CCC2O1	2µM*	3.55µM*
Cc1c(C(=O)NCC2(N3CCCCC3)CCCC2)cnn1-c1nccc(-c2ccccc2F)n1	-9.0%	-17.8%
Cc1cc(F)ccc1O[C@H]1C=C[C@@H](c2ccc3c(c2)OCO3)O[C@H]1CO	10.3%[8.59 µM]	14.2%[8.59 µM]
CCOC(=O)CCC(=O)O[C@H]1[C@H](O[C@@H]2[C@@H](C)[C@H](O[C@H]3C[C@@](C)(OC)[C@@H](O)[C@H](C)O3)[C@@H](C)C(=O)O[C@H](CC)[C@@](C)(O)[C@H](O)[C@@H](C)C(=O)[C@H](C)C[C@@]2(C)O)O[C@H](C)C[C@@H]1N(C)C	0.8%	7.8%
CCC1CN(CC(=O)N(C)Cc2nc3ccccc3[nH]2)Cc2cc(OC)ccc2O1 (stereo not given)	-1.9%	-12.8%
COc1cc2c(cc1O)CCN[C@]21CS[C@@H]2c3c(OC(C)=O)c(C)c4c(c3[C@H](COC1=O)N1[C@@H]2[C@H]2c3c(cc(C)c(OC)c3O)C[C@@H]([C@@H]1O)N2C)OCO4	39.8µM*!	u
COc1ccc2c3c([nH]c2c1)C(C)=NCC3	-6.9%	u
O=C(O)c1[nH]n(-c2ccc(S(=O)(=O)O)cc2)c(=O)c1N=Nc1ccc(S(=O)(=O)O)cc1	3.98µM*	u
C[N+](C)(C)CCOC(=O)C(O)(c1ccccc1)c1ccccc1	-17.0%	-10.0%
CC(=O)OC1CC(OC(C)=O)[C@]2(C)C(CC(OC(C)=O)[C@]3(C)C2CC[C@@]2(C)C(c4ccoc4)C(=O)C4O[C@]432)C1(C)C (stereo not given in full)	-16.4%	15.8µM*
O=C1C2=C(C(=O)c3ccccc31)[C@H]1O[C@](c3ccsc3)(Cc3ccccc31)O2	-7.7%[8.59 µM]	-7.7%[8.59 µM]
O=C(NCC1Cc2cccc(-c3cnccn3)c2O1)c1ccc(F)c(Cl)c1 (stereo not given)	2.2%	11.2µM*
CC(Cc1cccc(C(F)(F)F)c1)NCCCc1ccccc1 (stereo not given)	31.6µM*	14.1µM*
C[C@@]12CC[C@@H]3c4ccc(O)cc4C[C@H](CCCCCCCCCS(=O)CCCC(F)(F)C(F)(F)F)[C@H]3[C@@H]1CC[C@@H]2O (stereo not given in full)	u	10.6%
CCCCCC(=O)N1C[C@H](O)[C@@H](n2cc(C3CC3)nn2)C[C@H]1c1ccc(Cl)cc1	0.3%	-8.3%
COc1cc(C2c3cc4c(cc3C(OC3OC5COC(C)O[C@@H]5C(O)C3O)C3COC(=O)C23)OCO4)cc(OC)c1O (stereo not given in full)	u	1.12µM*
SMILES	Lassa entry	MARV entry inh
CC(C)Nc1ccc(Nc2ccccc2)cc1	u	28.2µM*
Nc1nc2c(ncn2[C@@H]2O[C@H](COP(=O)(O)OP(=O)(O)O)[C@@H](O)[C@H]2O)c(=O)[nH]1	21.8%	14.7%
O=c1[nH]cnc2c1ncn2C1OC(CO)C(O)C1O (stereo not given)	1.7%	9.5%
CCOC(=O)[C@]12C[C@]3(OC)CCN(C(=O)N[C@@H]1c1ccccc1)[C@@H]32	u	9.7%[8.59 µM]
N[C@H](Cc1ccc(O)cc1)C(=O)O	5.8%	8.7%
COC1=CC(=O)C=C(OC)C1=O	10µM*	7.08µM*
COc1cc(C(CC2=CCCCC2)NC(=O)C(F)(F)F)cc(OC)c1OC (stereo not given)	-20.8%[8.59 µM]	0.9%[8.59 µM]
Cc1ccc(/C=C2/CNC/C(=C\c3ccc(C)cc3)C2=O)cc1	11.2µM*	3.55µM*
CO[C@@H]1[C@@H](O[C@@H]2O[C@H](C)[C@@H](O[C@H]3C[C@@](C)(O)[C@@H](O)[C@H](C)O3)[C@H](N(C)C)[C@H]2O)[C@@H](CC=O)C[C@@H](C)[C@@H](O[C@@H]2CC[C@H](N(C)C)[C@@H](C)O2)/C=C/C=C/C[C@@H](C)OC(=O)C[C@H]1O	9.7%[17.8 µM]	u
Cc1c2ccncc2c(C)c2c1[nH]c1ccccc12	0.2%[17.8 µM]	4.47µM*
CO/N=C(\C(=O)N[C@@H]1C(=O)N2C(C(=O)[O-])=C(C[n+]3ccc(N)n3CCO)CS[C@H]12)c1csc(N)n1	-18.7%	-12.5%
COc1cccc(-c2ccc3ncnc(NC4CCNCC4)c3c2)c1	0.2%	u
Nc1ncnc2c1nc(Br)n2C1OC(CO)C(O)C1O (stereo not given)	u	-22.1%
COc1ccc2c(c1)-c1nc(-n3ncc(C(=O)N(C)CC4CCCN(C)C4)c3C)ncc1CC2 (stereo not given)	-5.1%	u
CC(C)(C)c1cc(O)ccc1O	14.1µM*!	12.6µM*!
CC(C)c1c(C(=O)N(C)Cc2cccc3ncccc23)cnn1-c1nccc(-c2ccccc2F)n1	u	7.9%
Oc1ccc([C@@H]2CNCCc3c2cc(O)c(O)c3Cl)cc1	-14.3%	10.7%
Cc1ccc(CN2CC(N3CCN(C(=O)c4ccco4)CC3)CS2(=O)=O)cc1 (stereo not given)	12.5%	26.7%
O=C(OCc1cn([C@@H]2CN(CC3CCCCC3)[C@@H](c3ccccc3)C[C@@H]2O)nn1)c1ccccc1	x	-27.6%
O[C@H]1C[C@H](c2ccccc2)N(Cc2cccs2)C[C@H]1n1cc(C2CC2)nn1	2.0%	u
CN[C@@H]1C[C@@]2(C)O[C@@H]([C@@H]1OC)n1c3ccccc3c3c4c(c5c6ccccc6n2c5c31)C(=O)NC4	1µM*	u
COCCN1C(=NCC(C)C)NC(c2ccccc2)C(C(=O)OC)=C1C (stereo not given)	x	28.6%[8.59 µM]
CC(C)C(=O)OCC(=O)[C@@]12O[C@H](C3CCCCC3)O[C@@H]1C[C@H]1[C@@H]3CCC4=CC(=O)C=C[C@]4(C)[C@H]3[C@@H](O)C[C@@]12C	28.2µM*	u
CC1(C)CN(Cc2cccnc2)C(=O)[C@@H]1CC(=O)Nc1ccc(Br)cc1	10.1%	u
CCCCCC(=O)N1C[C@@H](O)[C@H](n2cc(COC(=O)c3ccccc3)nn2)C[C@H]1c1ccc(OC)cc1	11.1%	-17.5%
SMILES	Lassa entry	MARV entry inh
Cn1ccc2c(-c3ccc(F)cc3)cc3c(c21)C1CCC3O1 (stereo not given)	21.5%	15.3%
Cc1[nH]c(/C=C2\C(=O)Nc3ccc(S(=O)(=O)N(C)c4cccc(Cl)c4)cc32)c(C)c1C(=O)N1CCN(C)CC1	u	10µM*
COc1ccc(C(=O)c2c(C)n(CCN3CCOCC3)c3ccccc23)cc1	-27.0%	-14.2%
Cc1cccc(CNc2ccnc(-c3ccccc3CN(C)C)n2)c1	u	11.2µM*
CNCCNS(=O)(=O)c1cccc2cnccc12	23.2%	-15.6%
COCC=CC1=CC2=CC(=O)C(C)(OC(=O)c3cnc4ccccc4n3)C(=O)C2=CN1Cc1ccccc1 (stereo not given)	4.2%[8.59 µM]	18.6%[8.59 µM]
O=[S+]1([O-])C[C@H](N2CC[C@@H](O)C2)[C@H](COCc2ccccc2)N1	u	19.7%
O=S1(=O)c2cccc(Cl)c2OC[C@H](c2ccccc2)N1Cc1ccc(F)cc1F	-6.3%	u
C=C(C)CCCN1C=C(C(C)=O)C(c2ccccc2)NC1=O (stereo not given)	0.3%[8.59 µM]	2.3%[8.59 µM]
COc1cc(Nc2c(C#N)cnc3cc(OCCCN4CCN(C)CC4)c(OC)cc23)c(Cl)cc1Cl	u	7.08µM*

Screening data deposited in PubChem by National Center for Advancing Translational Sciences (NCATS).
